Results filed as inconclusive are left out. Where a call stands in place of a potency, no number is given. Activity calls are given as the source filed them. Unless noted, the call rests on the fitted dose curve; in most records, active means well fitted curve in the direction sought with a large enough effect; inconclusive means small, poorly fitted or top-dose-only effect, or another doubt; inactive means no such curve, though single readings can be large; an effect the other way counts as inactive or inconclusive.
target: Aldehyde dehydrogenase, mitochondrial (Homo sapiens) (UniProt P05091); assay: qHTS for Inhibitors of the Aldehyde Dehydrogenase Family (ALDH2) Confirmatory screens (AID 2061303; active means well fitted inhibition curve with a large enough effect; title and protocol of this record describe different tests; further: nearly all actives have a fitted effect of over 45% in size; further: potency means the concentration at half of the fitted maximal effect); settings: ALDH inhibition qHTS; series mostly up to 45.4 µM

Compound	Potency
CC(C)N(CCC(=O)c1ccc2ccccc2c1)Cc1ccccc1	3160 nM (active)
N[C@H](C(=O)O)[C@H](O)C(=O)O	inactive
Cc1scc2c1N(C(=O)CN1CCN(C)CC1)c1ccccc1NC2=O	inactive
N=C(N)c1ccc(N)cc1	inactive

test system: not listed separately; assay: qHTS for Inhibitors of the Aldehyde Dehydrogenase Family (ALDH1A2, ALDH1A3, ALDH2, ALDH3A1) (AID 2061307); settings: ALDH inhibition qHTS; series mostly up to 50.3 µM; further: nearly all actives have a fitted effect of over 50% in size; on potency: test system not described further here; potency means the concentration at half of the fitted maximal effect

Compound	Potency
O=S(=O)(c1cccc2c(I)cccc12)N1CCCNCC1	inactive
CC(C)N(CCC(=O)c1ccc2ccccc2c1)Cc1ccccc1	12.7 nM (active)
N[C@H](C(=O)O)[C@H](O)C(=O)O	inactive
Cc1scc2c1N(C(=O)CN1CCN(C)CC1)c1ccccc1NC2=O	inactive
N=C(N)c1ccc(N)cc1	inactive

target: Aldehyde dehydrogenase, mitochondrial (Homo sapiens) (UniProt P05091); assay: qHTS for Inhibitors of the Aldehyde Dehydrogenase Family (ALDH2) Primary screen (AID 2061308); settings: ALDH2 enzyme inhibition qHTS, 1536-well; series mostly up to 56 µM; further: nearly all actives have a fitted effect of over 55% in size; further: potency means the concentration at half of the fitted maximal effect

Compound	Potency
COc1ccccc1N1CCN(CCCNc2cc(=O)n(C)c(=O)n2C)CC1	inactive
O=[N+]([O-])c1ccc(CNc2nc(NCc3cccc(C(F)(F)F)c3)nc3nc[nH]c23)cc1	inactive
O=C(c1ccc(F)cc1)C1CCN(CCn2c(=O)[nH]c3ccccc3c2=O)CC1	inactive
COc1ccc2cc([C@H](C)C(=O)O)ccc2c1	inactive
CC(C)N(CCC(=O)c1ccc2ccccc2c1)Cc1ccccc1	251 nM (active)
CCCc1nn(C)c2c(=O)[nH]c(-c3cc(S(=O)(=O)N4CCN(C)CC4)ccc3OCC)nc12	inactive
COC(=O)[C@@H]1[C@H]2C[C@H]3c4[nH]c5ccccc5c4CCN3C[C@@H]2CC[C@@H]1O	inactive

target: Retinaldehyde dehydrogenase 3 (Homo sapiens) (UniProt P47895); assay: qHTS for Inhibitors of the Aldehyde Dehydrogenase Family (ALDH1A3) Confirmatory screens (AID 2061311); settings: ALDH inhibition qHTS; series mostly up to 46 µM; further: nearly all actives have a fitted effect of over 60% in size; further: potency means the concentration at half of the fitted maximal effect

Compound	Potency
CC(C)N(CCC(=O)c1ccc2ccccc2c1)Cc1ccccc1	283 nM (active)
N[C@H](C(=O)O)[C@H](O)C(=O)O	inactive
Cc1scc2c1N(C(=O)CN1CCN(C)CC1)c1ccccc1NC2=O	inactive

target: Retinaldehyde dehydrogenase 3 (Homo sapiens) (UniProt P47895); assay: qHTS for Inhibitors of the Aldehyde Dehydrogenase Family (ALDH1A3) Validation screen (AID 2061312); settings: ALDH1A3 enzyme inhibition qHTS validation, fluorescence; series mostly up to 84.7 µM; further: nearly all actives have a fitted effect of over 45% in size

Compound	Potency
CN1CC(=O)N/C1=N/C(=O)Nc1cccc(Cl)c1	inactive
CCCCCCC(=O)OC1CC(C)(C)NC(C)(C)C1	inactive
COc1ccccc1N1CCN(CCCNc2cc(=O)n(C)c(=O)n2C)CC1	inactive
O=C1C(SCCO)=C(SCCO)C(=O)c2ccccc21	inactive
O=[N+]([O-])c1ccc(CNc2nc(NCc3cccc(C(F)(F)F)c3)nc3nc[nH]c23)cc1	inactive
CC(=O)O[C@H]1CC2(C)[C@@H](C[C@@H](O)[C@H]3[C@@]4(C)CC[C@@H](O)[C@@H](C)[C@@H]4CC[C@@]32C)C1=C(CCC=C(C)C)C(=O)O (stereo partly drawn)	inactive
FC(F)(F)c1ccccc1-n1ccnc1	inactive
O=C(c1ccc(F)cc1)C1CCN(CCn2c(=O)[nH]c3ccccc3c2=O)CC1	inactive
CN1C2CCCC1CC(NC(=O)c1nn(C)c3ccccc13)C2 (stereo not drawn)	inactive
COc1ccc2cc([C@H](C)C(=O)O)ccc2c1	inactive
CCCCCC(O)CCCC(=O)O (stereo not drawn)	inactive
CN(C)CCN(Cc1cccs1)c1ccccn1	inactive
NCC(O)C1CCCCCCC1 (stereo not drawn)	inactive
O=C1NCc2c1c1c3ccccc3[nH]c1c1[nH]c3ccccc3c21	inactive
CCCCCCCCc1ccc(-c2ccc(C(=O)O)cc2)cc1	inactive
N[C@@H](CCCC(=O)O)C(=O)O	inactive
Nn1nnc2ccccc21	inactive
C[N+](C)(C)CCOC(N)=O	inactive
CC(=O)[C@H]1CCC2C3CC=C4C[C@@H](OS(=O)(=O)O)CC[C@]4(C)C3CC[C@@]21C (stereo partly drawn)	inactive
CSc1ccc(C(=O)c2[nH]c(=O)[nH]c2C)cc1	inactive
Cc1cccc(C)c1NC(=O)C(C)N (stereo not drawn)	inactive
CCN(CC)CC(=O)Nc1c(C)cccc1C	inactive
c1ccc2nc(C3=NCCN3)ccc2c1	inactive
Brc1cc2c(cc1[C@H]1Nc3ccccc3[C@H]3C=CC[C@H]31)OCO2	inactive
CNCCCN1c2ccccc2CCc2ccccc21	inactive
CCCc1nn(C)c2c(=O)[nH]c(-c3cc(S(=O)(=O)N4CCN(C)CC4)ccc3OCC)nc12	inactive
CN(C)CCOC(=O)COc1ccc(Cl)cc1	inactive
Cc1ccccc1/C=C/C1=NCCN1	inactive
C=CCc1cccc(C=NNC(=O)CN2CCN(Cc3ccccc3)CC2)c1O	inactive

target: Retinal dehydrogenase 2 (Homo sapiens) (UniProt O94788); assay: qHTS for Inhibitors of the Aldehyde Dehydrogenase Family (ALDH1A2) Confirmation screens (AID 2061314); settings: ALDH1A2 enzyme inhibition qHTS confirmation; series mostly up to 45.9 µM; further: nearly all actives have a fitted effect of over 65% in size; further: potency means the concentration at half of the fitted maximal effect

Compound	Potency
O=S(=O)(c1cccc2c(I)cccc12)N1CCCNCC1	inactive
CC(C)N(CCC(=O)c1ccc2ccccc2c1)Cc1ccccc1	56.5 nM (active)
Cc1scc2c1N(C(=O)CN1CCN(C)CC1)c1ccccc1NC2=O	inactive
N=C(N)c1ccc(N)cc1	inactive

target: Retinaldehyde dehydrogenase 3 (Homo sapiens) (UniProt P47895); assay: qHTS for Inhibitors of the Aldehyde Dehydrogenase Family (ALDH1A3) Primary screen (AID 2061315); settings: ALDH inhibition qHTS; series mostly up to 56 µM

Compound	Potency
COc1ccccc1N1CCN(CCCNc2cc(=O)n(C)c(=O)n2C)CC1	inactive
O=[N+]([O-])c1ccc(CNc2nc(NCc3cccc(C(F)(F)F)c3)nc3nc[nH]c23)cc1	inactive
O=C(c1ccc(F)cc1)C1CCN(CCn2c(=O)[nH]c3ccccc3c2=O)CC1	inactive
COc1ccc2cc([C@H](C)C(=O)O)ccc2c1	inactive
CCCc1nn(C)c2c(=O)[nH]c(-c3cc(S(=O)(=O)N4CCN(C)CC4)ccc3OCC)nc12	inactive
COC(=O)[C@@H]1[C@H]2C[C@H]3c4[nH]c5ccccc5c4CCN3C[C@@H]2CC[C@@H]1O	inactive

Source: PubChem BioAssay (NCATS)
